The list is a sample of the results.
aSyn 5UTR act – Activators via SNCA 5'UTR binding, MLPCN | alpha-synuclein 5'UTR reporter, activators screen | activity score, % (tested at 7.5 µM), hits read low | 7.1% of 300,000 active; in the data active = activity score below about -60%
Large screens that a line does not name were inactive.

O=C(Nc1ccc(-c2cn3ccsc3n2)cc1)C1CC1	aSyn 5UTR act -159
Cc1ccc(-n2nc3c(N4CCC(C(=O)NCCc5ccccc5C)CC4)nnc(C)c3c2C)cc1	none
Cc1nc(CSc2ccc(Br)cc2)cs1	aSyn 5UTR act -71.3
O=C(/C=C/Nc1ccc(Br)cc1F)c1ccccc1	none
CN(C)c1cccc(C(=O)NNC(=S)NC2CCCC2)c1	aSyn 5UTR act -63.7
CNc1ccc(/C=C/C(=O)c2ccc3c(c2)OCCO3)cc1[N+](=O)[O-]	aSyn 5UTR act -64.3
CSc1nnc(-c2cc(-c3ccc(C)cc3)nc3ccccc23)o1	none
Fc1ccccc1OCCSc1nnnn1-c1ccccc1	aSyn 5UTR act -83
NC(=O)C1CC(=O)N(c2ccc(OCc3ccc(F)cc3)cc2)C1 (stereo not given)	aSyn 5UTR act -113
N#Cc1c(NC(=S)NC(=O)c2ccccc2)sc2c1CCC2	aSyn 5UTR act -126.5
O=C(/C=C/N1CCOCC1)c1ccc(-c2ccccc2)cc1	aSyn 5UTR act -123.2
O=C(N/N=C/c1ccc(Br)cc1)c1ccc(Br)o1	aSyn 5UTR act -206.9
O=C(Nc1ccc(Cl)cc1)c1ccc(OCC2CCCO2)cc1 (stereo not given)	aSyn 5UTR act -202
O=C(NCCOc1ccccc1Cl)c1cc(F)c(F)cc1Cl	aSyn 5UTR act -122.6
O=C(Nc1ccc2c(c1)OCCO2)c1ccc(Br)cc1	aSyn 5UTR act -78
O=C1C(Cl)=C(Nc2ccc3cn[nH]c3c2)C(=O)c2ccccc21	none
C[C@H]1C=CC(=O)O[C@H]1c1ccccc1	aSyn 5UTR act -142
Cc1ccc2c(Cl)c(C(=O)Nc3cc(C)on3)sc2c1	aSyn 5UTR act -121.7
O=C(CSc1ccc(-c2ccccc2)nn1)N1CCCCC1	aSyn 5UTR act -154.9
CCOC(=O)c1cnn(-c2cc(C)c3ccccc3n2)c1N	aSyn 5UTR act -65.4
Cn1c(/C=C/c2ccc([N+](=O)[O-])o2)nc2ccccc2c1=O	none
Cc1ccc(-n2nc(C)c(NC(=O)CCl)c2C)cc1	aSyn 5UTR act -146
Cc1ccc(C(=O)Nc2cccnc2Cl)cc1Cl	aSyn 5UTR act -156.2
Cc1cnn(-c2cc(Oc3ccccc3)ncn2)c1	aSyn 5UTR act -216.2
COc1ccc(/C=N/Nc2snc(SC)c2C#N)cc1OC	aSyn 5UTR act -146
O=C(COc1ccccc1[N+](=O)[O-])Nc1ccc(NC(=O)c2cc3ccccc3o2)cc1	aSyn 5UTR act -119
CCOC(=O)c1ccc(NCCOC)c([N+](=O)[O-])c1	aSyn 5UTR act -90.9
O=C(Nc1ccc2oc(-c3ccncc3)nc2c1)c1cccs1	aSyn 5UTR act -114
CSc1ccc2c(c1)C(N1CCN(C)CC1)Cc1ccc(F)cc1S2 (stereo not given)	none
O=C(O)c1ccc(-c2ccc(-c3ccccc3)cc2)s1	none
CCOc1ccc(-c2cc(C(=O)N3CCN(C)CC3)c3ccccc3n2)cc1	aSyn 5UTR act -136
COC(=O)Cc1nc(NC(=O)c2cccs2)sc1C	aSyn 5UTR act -81.6
COc1ccc(-c2nnc(-c3ccc(N(C)C)cc3)o2)cc1	aSyn 5UTR act -148
COc1ccc(Cc2nc(-c3cccc(C)c3)no2)cc1	aSyn 5UTR act -102
O=C(CCCCl)Oc1ccc2cc(-c3ccc4ccccc4n3)c(=O)oc2c1	aSyn 5UTR act -125
CC(=O)Nc1ccc(C#Cc2ccc(NC(C)=O)cc2)cc1	none
Cc1ccc(NC(=O)c2cccc(C(=O)OC(C)C)n2)c(Br)c1	aSyn 5UTR act -73.0
CCCCCCCn1ccc(=N)cc1	none
CCOC(=O)c1ccc(N=Nc2c(C)c(C#N)c(O)[nH]c2=O)cc1	aSyn 5UTR act -73.7
c1ccc(Cn2c(-c3ccco3)nc3nc4ccccc4nc32)cc1	aSyn 5UTR act -215.4
O=C(c1cccs1)c1no[n+]([O-])c1C(=O)c1cccs1	none
O=C(NC1CCCCC1)c1cc(-c2ccccc2O)on1	aSyn 5UTR act -144.6
c1ccc(-c2ccc3c(n2)CCCO3)cc1	aSyn 5UTR act -113
COC(=O)c1ccc(NC(=O)Nc2ccccc2F)cc1	aSyn 5UTR act -95
COc1cc(OC)c2c(=O)cc(-c3ccccc3)oc2c1	aSyn 5UTR act -102
N#Cc1cc2c(nc1SCC(=O)Nc1sc3c(c1C#N)CCC3)CCCCCC2	aSyn 5UTR act -93
O=C(CC1OC(=O)c2ccccc21)c1ccco1 (stereo not given)	aSyn 5UTR act -75
COc1ccc(Cn2c(C3CC3)nc3ccc(NC(=O)C4CC4)cc3c2=O)cc1	aSyn 5UTR act -280
O=Cc1sc(Nc2ccccc2)nc1Cl	aSyn 5UTR act -117
CSc1ccccc1C(=O)Nc1ncc(C)s1	aSyn 5UTR act -63
Oc1ccc(-c2nccc(-c3cccs3)n2)cc1	aSyn 5UTR act -156.8
CC1CCc2sc(NC(=S)NC(=O)c3ccccc3)c(C#N)c2C1 (stereo not given)	aSyn 5UTR act -141.2
COc1cc(/C=C/[N+](=O)[O-])ccc1OC(=O)/C=C/c1ccc(F)cc1	aSyn 5UTR act -71.6
O=C(NCCc1ccccc1)c1n[nH]c2ccccc12	aSyn 5UTR act -144.3
c1ccc(CSCc2cn3ccccc3n2)cc1	aSyn 5UTR act -135
CCOC(=O)c1ccc(NC(=O)c2ccc3c(c2)OCO3)cc1	aSyn 5UTR act -118
CCCCn1cnc2c(cnn2-c2ccc(F)cc2)c1=O	aSyn 5UTR act -123.4
COc1cccc(/C(C)=N/NC(=O)c2ccc(N(C)C)cc2)c1	aSyn 5UTR act -101
CCOc1ccc(NC(=S)c2ccc3ccccc3n2)cc1	aSyn 5UTR act -67
COc1ccc(NC(=S)NCCCCCC(=O)C[N+](=O)[O-])cc1	aSyn 5UTR act -82
Cc1ccc(/C=N/Nc2ncc(Cl)cc2Cl)s1	aSyn 5UTR act -147.8
COc1ccccc1-c1cc2ccccc2[nH]1	aSyn 5UTR act -207.0
CC(=O)/C=C/c1ccccc1Oc1c(F)c(F)nc(F)c1F	aSyn 5UTR act -94
O=C(/C=C/c1ccccc1)N1CCC(c2ccccc2)C1 (stereo not given)	aSyn 5UTR act -82
CCc1ccc(C(=O)/C=C/c2ccc([N+](=O)[O-])o2)cc1	aSyn 5UTR act -151.3
COc1ccc(CN=C2Nc3ccccc3CS2)cc1	aSyn 5UTR act -85
c1ccc2c(c1)CCN(c1ncnc3c1[nH]c1ccccc13)C2	aSyn 5UTR act -102
COc1ccc(C(=O)N/N=C/c2c[nH]c3ccccc23)cc1	aSyn 5UTR act -70
Cn1c(=O)c2nc(-c3ccccc3)oc2c2ccccc21	aSyn 5UTR act -69.3
CC(=O)Nc1ccc(NC(=S)NC(=O)/C=C/c2ccc(Cl)cc2)cc1	aSyn 5UTR act -75
Cc1ccc2nc(NC(=O)Cc3cccs3)sc2c1	aSyn 5UTR act -166
Cc1ccc(C)c(N(CC(=O)Nc2ccc(-c3nc4ccc(C)cc4s3)cc2)S(C)(=O)=O)c1	aSyn 5UTR act -80
C/C(=C\C(=O)c1ccccc1)NCc1ccc(F)cc1	aSyn 5UTR act -64.2
O=c1c2c(nc3c(-c4cccc(Br)c4)c[nH]n13)CCCC2	none
COc1ccc(-c2nn(-c3ccccc3)cc2C#N)cc1	aSyn 5UTR act -126.0
COc1n[nH]c(C(=O)Nc2nc3ccccc3s2)c1[N+](=O)[O-]	aSyn 5UTR act -78.9
CC(=O)c1cnc2cc(-c3ccccc3)nn2c1C	aSyn 5UTR act -167
CCN(CC)c1ccc(C(=O)NNC(=O)c2cccn2C)cc1	aSyn 5UTR act -114.6
c1ccc(-c2nc(-c3ccc(-c4ccon4)s3)no2)cc1	aSyn 5UTR act -104.2
CN(Cc1nc(-c2cccc(Cl)c2)no1)C1CCOCC1	aSyn 5UTR act -121
CCCCCCn1cnc2c(oc3nc4c(cc32)CCCC4)c1=O	aSyn 5UTR act -108.2
O=C(Oc1ccc(-c2ccccc2)cc1)N1CCOCC1	aSyn 5UTR act -103.8
OC(c1cc(-c2ccc(Cl)cc2)nc2ccccc12)C1CCCCN1 (stereo not given)	none
CC(C)CC(=O)Nc1ccc2c(c1)oc1ccccc12	aSyn 5UTR act -227
COc1ccc(NC(=O)Nc2cc(C)ccc2F)cc1	aSyn 5UTR act -164
Cc1nc2cc(NCc3ccc(Cl)cc3)ccc2n1C	aSyn 5UTR act -67
CC(C)n1c(/C=C/[C@@H](O)C[C@@H](O)CC(=O)O)c(-c2ccc(F)cc2)c2ccccc21	none
COc1cc(/C(C)=N/NC(=O)CSc2nncn2C)ccc1OCc1ccccc1Cl	aSyn 5UTR act -83.0
COc1ccc(/C=N/Nc2nncc3ccccc23)c(OC)c1	aSyn 5UTR act -159
CC1CCc2c(sc(/N=C/N(C)C)c2C#N)C1 (stereo not given)	aSyn 5UTR act -80

Screening data as filed in PubChem.
